Inconclusive results are not listed. Activity calls are given as the source filed them. Rule for the calls: active = hit-call score of the fitted dose curve at least 0.9, where 1 is the maximum; inconclusive = response in the unintended direction; inactive = score below 0.9.
How the values were obtained:
[1] = TOX21_p53_BLA_p2_viability: Viability Assessment in the Tox21 HCT-116 p53 Agonism Beta-lactamase Assay, Phase 2 (AID 2283591);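 note: compound exposure lasted 16 h at 37 °C; actives lower the ATP signal meaning cytotoxicity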
Outline: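 HCT116 p53-bla cells, 4000/well, dosed after 5 h plating (217-fold dilution of DMSO stocks) and incubated 16 h at 37C. Viability taken as cellular ATP by CellTiter-Glo luminescence after 30 min RT; signal loss marks cytotoxicity.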

[2] = target: Cellular tumor antigen p53 (Homo sapiens) (UniProt P04637); assay: TOX21_p53_BLA_p2_ratio: Tox21 HCT-116 p53 Agonism Beta-lactamase Assay, Ratio, Phase 2 (AID 2283592)
Chain of Cellular tumor antigen p53 (Homo sapiens) (P04637 whole entry, looked up): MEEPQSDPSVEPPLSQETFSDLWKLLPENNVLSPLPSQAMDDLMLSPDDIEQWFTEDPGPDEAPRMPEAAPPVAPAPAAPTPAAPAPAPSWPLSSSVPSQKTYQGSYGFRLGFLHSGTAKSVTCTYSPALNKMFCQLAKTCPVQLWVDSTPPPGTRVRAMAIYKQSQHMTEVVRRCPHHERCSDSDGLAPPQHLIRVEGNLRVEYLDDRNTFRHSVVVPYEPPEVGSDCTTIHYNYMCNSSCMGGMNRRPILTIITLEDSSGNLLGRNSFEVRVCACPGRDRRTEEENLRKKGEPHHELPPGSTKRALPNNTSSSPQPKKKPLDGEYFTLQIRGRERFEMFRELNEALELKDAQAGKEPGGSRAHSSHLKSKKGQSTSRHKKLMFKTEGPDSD
Outline: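 Human colon HCT116 cells with an inducible p53 beta-lactamase reporter are exposed to test chemicals for 16 h at 37C. Reporter induction is read as the 460/530 nm emission ratio after CCF4-AM loading, normalized to DMSO.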

[3] = TOX21_p53_BLA_p3_viability: Viability Assessment in the Tox21 HCT-116 p53 Agonism Beta-lactamase Assay, Phase 3 (AID 2283593);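 note: cells exposed to compound for 16 h before reading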
Outline: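 HCT116 cells, 4000/well, dosed 5 h after plating by pin transfer (217-fold dilution from DMSO stock) and incubated 16 h at 37C, 5% CO2. Viability read as ATP luminescence with CellTiter-Glo after 30 min at room temperature.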

[4] = target: Cellular tumor antigen p53 (Homo sapiens) (UniProt P04637); assay: TOX21_p53_BLA_p3_ratio: Tox21 HCT-116 p53 Agonism Beta-lactamase Assay, Ratio, Phase 3 (AID 2283596)
Outline: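 HCT116 p53-bla cells (4000/well) given compound in DMSO (217-fold dilution) after 5 h, incubated 16 h at 37C. CCF4-AM substrate 2 h at room temperature; 460/530 nm emission ratio, gain fitted against DMSO.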

[5] = TOX21_p53_BLA_p4_viability: Viability Assessment in the Tox21 HCT-116 p53 Agonism Beta-lactamase Assay, Phase 4 (AID 2283597);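 note: hits lower the luminescence signal meaning cytotoxicity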
Outline: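 Luminescent ATP readout (CellTiter-Glo, 30 min, room temperature) in the same wells as the p53 bla ratio. HCT116 cells were treated for 16 h at 37C with DMSO-dissolved compounds.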

[6] = target: Cellular tumor antigen p53 (Homo sapiens) (UniProt P04637); assay: TOX21_p53_BLA_p5_ratio: Tox21 HCT-116 p53 Agonism Beta-lactamase Assay, Ratio, Phase 5 (AID 2283599)
Outline: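 HCT-116 p53-bla cells (4000/well) plated 5 h, dosed with compound (217-fold DMSO dilution) for 16 h at 37 C; CCF4-AM substrate 2 h at room temperature. Activity is the 460/530 nm emission ratio (405 nm excitation), fitted in gain-of-signal direction versus DMSO.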

[7] = target: Cellular tumor antigen p53 (Homo sapiens) (UniProt P04637); assay: TOX21_p53_BLA_p4_ratio: Tox21 HCT-116 p53 Agonism Beta-lactamase Assay, Ratio, Phase 4 (AID 2283601)
Outline: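 HCT-116 p53 beta-lactamase reporter cells (4000/well) preincubated 5 h, then compound (217-fold dilution of DMSO stock) for 16 h at 37C. CCF4-AM substrate added 2 h at room temperature; 460/530 nm emission ratio fitted upward versus DMSO.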

[8] = TOX21_p53_BLA_p5_viability: Viability Assessment in the Tox21 HCT-116 p53 Agonism Beta-lactamase Assay, Phase 5 (AID 2283600)
Outline: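 Seeded cells (4000/well) settle 5 h before compound addition. Plates then incubate 16 h at 37C, receive FRET substrate for 2 h, and finally CellTiter-Glo, with luminescence measured after a 30 min room-temperature incubation.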

Measured: outcome

CCc1cccc(N(C)C(N)=Nc2cccc3ccccc23)c1
inactive: [1] | [2] | [3] | [4] | [5] | [6] | [7]

COc1ccc(N)c(OC)c1
inactive: [1] | [2] | [3] | [4] | [5] | [6] | [7]

OCC(O)CS (stereo not drawn)
inactive: [1] | [2] | [3] | [4] | [5] | [6] | [7]

Cc1ncc(C[n+]2csc(CCOP(=O)(O)OP(=O)(O)O)c2C)c(N)n1
inactive: [1] | [2] | [3] | [4] | [5] | [6] | [7]

O=[N+]([O-])c1ccc(NCCO)c(OCCO)c1
inactive: [1] | [2] | [3] | [4] | [5] | [6] | [7]

CCC(C(=O)OCCN(CC)CC)c1ccccc1 (stereo not drawn)
inactive: [1] | [2] | [3] | [4] | [5] | [6] | [7]

C[C@@H]1CCC[C@H](C)N1
inactive: [1] | [2] | [3] | [4] | [5] | [6] | [7]

O=Cc1cc2ccccc2o1
inactive: [1] | [2] | [3] | [4] | [5] | [6] | [7]

O=C(O)c1cc(-c2ccc(F)cc2F)ccc1O
inactive: [1] | [2] | [3] | [4] | [5] | [6] | [7]

CCC(Oc1ccccc1)C(=O)N[C@@H]1C(=O)N2[C@@H]1SC(C)(C)[C@@H]2C(=O)O (stereo partly drawn)
inactive: [1] | [2] | [3] | [4] | [5] | [6] | [7]

CC[C@H]1OC(=O)[C@H](C)[C@@H](O[C@H]2C[C@@](C)(OC)[C@@H](O)[C@H](C)O2)[C@H](C)[C@@H](O[C@@H]2O[C@H](C)C[C@H](N(C)C)[C@H]2O)[C@](C)(OC)C[C@@H](C)C(=O)[C@H](C)[C@@H](O)[C@]1(C)O
inactive: [1] | [2] | [3] | [4] | [5] | [6] | [7]

CCCCCCCCCCCCI
inactive: [1] | [2] | [3] | [4] | [5] | [8]
